Reference: PubChem BioAssay AID1159580 (chemical genetic matrix, 2015)
In all, about 5,500 compounds went through this assay and about 2,000 (36%) were called active. Inconclusive results (about 18%) are left out. Rule as the data show it: active = normalized growth mostly below about 0.91 (no sharp cut-off); inconclusive = no clear call, values can overlap the other calls; inactive = mostly above about 0.92. The list shows a part of the results.

Assay: chemical genetic growth profiling, strain panel (AID 1159580);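 also: tested at 20 µM; growth read once vehicle control cultures reached saturation at 30 °C; 1 = growth at the plate median or of vehicle wells; lower values mean less growth of the strain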
Settings: growth OD

Measured: normalized growth

CC1(C)S[C@@H]2[C@H](NC(=O)COc3ccccc3)C(=O)N2[C@H]1C(=O)O
inactive: S. cerevisiae deletion strains, locus YJR075W, strain HOC1, active compounds read low 1 | S. cerevisiae deletion strains, locus YKL009W, strain mrt4, active compounds read low 1.03 | S. cerevisiae deletion strains, locus YKL068W, active compounds read low 1.02 | S. cerevisiae deletion strains, locus YKL085W, strain MDH1 (second series), active compounds read low 1.01 | S. cerevisiae deletion strains, locus YKL085W, strain MDH1, active compounds read low 1.01 | S. cerevisiae deletion strains, locus YKL160W, strain elf1, active compounds read low 0.977 | S. cerevisiae deletion strains, locus YKL190W, strain CNB1, active compounds read low 0.992 | S. cerevisiae deletion strains, locus YKR001C, strain vps1, active compounds read low 1.03 | S. cerevisiae deletion strains, locus YKR026C, strain gcn3, active compounds read low 0.983 | S. cerevisiae deletion strains, locus YKR091W, strain srl3, active compounds read low 0.991 | S. cerevisiae deletion strains, locus YLL001W, strain dnm1, active compounds read low 0.935 | S. cerevisiae deletion strains, locus YLL026W, active compounds read low 0.983 | S. cerevisiae deletion strains, locus YLL041C, strain sdh2, active compounds read low 0.999 | S. cerevisiae deletion strains, locus YLR027C, strain aat2, active compounds read low 0.973 | S. cerevisiae deletion strains, locus YLR039C, strain RIC1, active compounds read low 1.04 | S. cerevisiae deletion strains, locus YLR058C, strain SHM2, active compounds read low 1 | S. cerevisiae deletion strains, locus YLR102C, strain apc9, active compounds read low 1.02 | S. cerevisiae deletion strains, locus YLR113W, strain HOG1, active compounds read low 0.994 | S. cerevisiae deletion strains, locus YLR221C, strain rsa3, active compounds read low 1.01 | S. cerevisiae deletion strains, locus YLR258W, strain gsy2, active compounds read low 0.999 | S. cerevisiae deletion strains, locus YLR262C, strain YPT6 (second series), active compounds read low 0.968 | S. cerevisiae deletion strains, locus YLR262C, strain YPT6, active compounds read low 1.04 | S. cerevisiae deletion strains, locus YLR268W, strain sec22, active compounds read low 1.03 | S. cerevisiae deletion strains, locus YLR320W, strain mms22, active compounds read low 0.99 | S. cerevisiae deletion strains, locus YLR330W, strain CHS5, active compounds read low 1 | S. cerevisiae deletion strains, locus YLR342W, strain FKS1 (second series), active compounds read low 0.976 | S. cerevisiae deletion strains, locus YLR342W, strain FKS1, active compounds read low 0.975 | S. cerevisiae deletion strains, locus YLR357W, strain rsc2, active compounds read low 0.992 | S. cerevisiae deletion strains, locus YLR370C, strain arc18, active compounds read low 1 | S. cerevisiae deletion strains, locus YLR371W, strain rom2, active compounds read low 1.02 | S. cerevisiae deletion strains, locus YLR384C, strain iki3, active compounds read low 0.98 | S. cerevisiae deletion strains, locus YLR418C, strain cdc73, active compounds read low 1.06 | S. cerevisiae deletion strains, locus YML016C, strain PPZ1, active compounds read low 1.01 | S. cerevisiae deletion strains, locus YML032C, strain rad52, active compounds read low 1.04 | S. cerevisiae deletion strains, locus YML120C, strain ndi1, active compounds read low 0.995 | S. cerevisiae deletion strains, locus YML124C, strain tub3, active compounds read low 1.03 | S. cerevisiae deletion strains, locus YMR058W, strain fet3, active compounds read low 0.988 | S. cerevisiae deletion strains, locus YMR078C, strain ctf18, active compounds read low 1.02 | S. cerevisiae deletion strains, locus YMR125W, strain sto1, active compounds read low 1.01 | S. cerevisiae deletion strains, locus YMR129W, active compounds read low 0.998 | S. cerevisiae deletion strains, locus YMR205C, strain PFK2, active compounds read low 0.994 | S. cerevisiae deletion strains, locus YMR223W, strain ubp8, active compounds read low 1.02 | S. cerevisiae deletion strains, locus YMR231W, strain pep5, active compounds read low 1.01 | S. cerevisiae deletion strains, locus YMR263W, strain SAP30, active compounds read low 1 | S. cerevisiae deletion strains, locus YMR307W, strain GAS1, active compounds read low 0.989 | S. cerevisiae deletion strains, locus YNL067W, strain RPL9B, active compounds read low 1.01 | S. cerevisiae deletion strains, locus YNL071W, strain lat1, active compounds read low 1 | S. cerevisiae deletion strains, locus YNL128W, strain TEP1, active compounds read low 1.01 | S. cerevisiae deletion strains, locus YNL153C, strain GIM3, active compounds read low 1 | S. cerevisiae deletion strains, locus YNL183C, strain NPR1, active compounds read low 0.937 | S. cerevisiae deletion strains, locus YNL209W, strain ssb2, active compounds read low 1 | S. cerevisiae deletion strains, locus YNL233W, strain BNI4, active compounds read low 1.01 | S. cerevisiae deletion strains, locus YNL248C, strain rpa49, active compounds read low 1.03 | S. cerevisiae deletion strains, locus YNL250W, strain rad50, active compounds read low 1.03 | S. cerevisiae deletion strains, locus YNL271C, strain bni1, active compounds read low 1.02 | S. cerevisiae deletion strains, locus YNL298W, strain CLA4, active compounds read low 1.04 | S. cerevisiae deletion strains, locus YNL307C, strain MCK1, active compounds read low 1.03 | S. cerevisiae deletion strains, locus YNL322C, strain KRE1 (second series), active compounds read low 0.997 | S. cerevisiae deletion strains, locus YNL322C, strain KRE1, active compounds read low 1 | S. cerevisiae deletion strains, locus YNR049C, strain mso1, active compounds read low 0.994 | S. cerevisiae deletion strains, locus YNR052C, strain pop2, active compounds read low 1.01 | S. cerevisiae deletion strains, locus YOL006C, strain TOP1, active compounds read low 1.05 | S. cerevisiae deletion strains, locus YOL012C, strain htz1 1.38 | S. cerevisiae deletion strains, locus YOL147C, strain pex11, active compounds read low 1.02 | S. cerevisiae deletion strains, locus YOR001W, strain rrp6, active compounds read low 0.983 | S. cerevisiae deletion strains, locus YOR061W, strain CKA2, active compounds read low 1.02 | S. cerevisiae deletion strains, locus YOR069W, strain VPS5, active compounds read low 1 | S. cerevisiae deletion strains, locus YOR070C, strain gyp1, active compounds read low 1 | S. cerevisiae deletion strains, locus YOR080W, strain dia2, active compounds read low 0.986 | S. cerevisiae deletion strains, locus YOR083W, strain WHI5, active compounds read low 0.954 | S. cerevisiae deletion strains, locus YOR106W, strain vam3, active compounds read low 0.963 | S. cerevisiae deletion strains, locus YOR136W, strain idh2, active compounds read low 1.03 | S. cerevisiae deletion strains, locus YOR144C, strain elg1, active compounds read low 1.02 | S. cerevisiae deletion strains, locus YOR184W, strain ser1, active compounds read low 1.04 | S. cerevisiae deletion strains, locus YOR231W, strain MKK1, active compounds read low 1.02 | S. cerevisiae deletion strains, locus YOR265W, strain rbl2, active compounds read low 1 | S. cerevisiae deletion strains, locus YOR270C, strain vph1, active compounds read low 1.01 | S. cerevisiae deletion strains, locus YOR290C, strain snf2, active compounds read low 1.01 | S. cerevisiae deletion strains, locus YOR316C, strain cot1, active compounds read low 1.02 | S. cerevisiae deletion strains, locus YPL051W, strain arl3, active compounds read low 0.982 | S. cerevisiae deletion strains, locus YPL055C, strain LGE1, active compounds read low 1.01 | S. cerevisiae deletion strains, locus YPL078C, strain atp4, active compounds read low 0.955 | S. cerevisiae deletion strains, locus YPL106C, strain sse1, active compounds read low 0.998 | S. cerevisiae deletion strains, locus YPL240C, strain hsp82, active compounds read low 1 | S. cerevisiae deletion strains, locus YPL241C, strain CIN2, active compounds read low 1 | S. cerevisiae deletion strains, locus YPL256C, strain CLN2, active compounds read low 0.968 | S. cerevisiae deletion strains, locus YPR119W, strain clb2, active compounds read low 1.02 | S. cerevisiae deletion strains, locus YPR141C, strain kar3, active compounds read low 1.03 | S. cerevisiae deletion strains, locus YPR163C, strain tif3, active compounds read low 1.04 | S. cerevisiae deletion strains, locus YPR167C, strain met16, active compounds read low 1.02 | S. cerevisiae deletion strains, strain wtn01, active compounds read low 1.02 | S. cerevisiae strains, strain wild type, active compounds read low 1.01
